“And” between values parts separate entries of the source, which are not always exact repeats. Equal entries are not always repeated. The panel holds about 79,000 compounds, 15% with a hit somewhere; the sample as a whole holds those more often. Some structures have more than one record in an assay (separate samples or runs), and their calls can disagree. The source made the active and inactive calls. Cut-off read from the data, not from the text of the source: active = growth inhibition above about 70%; inactive = the rest.

From PubChem BioAssay (NCI) come the findings set out here.

The nature of this assay: NCI Yeast Anticancer Drug Screen. Data for the bub3 strain (AID 167). Particulars: S. cerevisiae bub3 mutant strain, at 50.0 µM, stronger effect = higher value. The method, boiled down: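 Whole-cell yeast assay. The mutant strain was incubated with compounds, and growth inhibition was determined by comparison with vehicle-treated cells.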
Regarding `COc1ccc2[nH]c3c(C)c4ccncc4c(C)c3c2c1`, the growth inhibition was 92.7% (active) and 99.3% (active). As to `CC(=O)OC1OC(CI)C(OC(C)=O)C(OC(C)=O)C1OC(C)=O` (stereo not given), the growth inhibition was 19.8% (inactive) and 94% (active). For `Oc1cc2c(cc1C(c1ccc3c(c1)OCO3)N1CCN(C(c3ccc4c(c3)OCO4)c3cc4c(cc3O)OCO4)CC1)OCO2` (stereo not given), the growth inhibition is 54.2% (inactive). As to `O=Cc1cc(Br)ccc1O`, the growth inhibition was 91.7% (active) and 97.5% (active). As for `Cc1n(-c2ccccc2)c2c([n+]1Cc1ccc([N+](=O)[O-])cc1)C(=O)c1ccccc1C2=O`, the growth inhibition was 88.5% (active).

With `Nc1ncnc2c1ncn2CCCl`, the growth inhibition was 32.4% (inactive). Consider `CCOc1ccc2ccccc2c1C(Cc1ccc(Cl)cc1)NCCO` (stereo not given), for which the growth inhibition was 94.7% (active). The result for `COc1ccc(Oc2ccccc2N)cc1` reads 63.4% (inactive); that for `O=C1C(Cl)=C(Cl)C(Cl)(Cl)C(Cl)=C1Cl`, 98.8% (active) and 55.9% (inactive); that for `CCCCCCCCCCCC(=O)CN1CCOCC1`, 99.7% (active). The result for `CC[C@](O)(CC(=O)O[C@H]1C(=O)O[C@@H]2C[C@H]3C(C)=CC(=O)[C@@H](O)[C@]3(C)[C@H]3[C@@]4(O)OC[C@]32[C@@H]1[C@@H](C)[C@H]4O)C(C)C` reads 90.3% (active); that for `O=C1Nc2ccccc2C1(O)C/C(=N/O)c1ccc2ccccc2c1` (stereo not given), 14.9% (inactive); that for `NNC(=O)c1ccc(NC(=O)CSc2nc3ccccc3s2)cc1`, 97.8% (active). As for `C[C@H]1CC[C@H]([C@@H](C)[C@H]2[C@@H](O)C[C@H]3[C@@H]4CC[C@H]5C[C@@H](O)CC[C@]5(C)[C@H]4CC[C@]23C)NC1`, the figure is 92.1% (active) and 89.3% (active). For `O=C1/C(=C/c2ccc(Cl)cc2)CNC/C1=C\c1ccc(Cl)cc1`, the growth inhibition is 79.9% (active) and 85.3% (active).

As for `CCN(CC)c1ccc(/C=C/c2ccnc3ccccc23)cc1`, the growth inhibition is 98.7% (active) and 98.3% (active). In the case of `c1ccc(-c2[nH]c3ccccc3c2-c2ccccn2)cc1`, the growth inhibition is 98.7% (active).

For the compound `Nc1cc2c(cc1Cl)[nH]c(=O)c1cc(Cl)ccc12`, the growth inhibition is -11.3% (inactive).

Turning to `C1=C(c2ccccc2)N(CCc2ccccc2)C(c2ccccc2)=CN1Cc1ccccc1`, the growth inhibition is 98.2% (active).

With `c1ccc(-c2nc3ccccc3[nH]2)cc1`, the growth inhibition was -13.2% (inactive) and -5.15% (inactive). Take `O=Cc1cc([N+](=O)[O-])cc(CCl)c1O`: the growth inhibition was -6.45% (inactive). With `COC(=O)[C@]1(C)CCC[C@]2(C)c3ccc(C(C)C)cc3CC[C@@H]12`, the growth inhibition is -31.1% (inactive) and 99.2% (active). With `CCOC(=O)c1ccc(NCc2ccc3ccccc3n2)cc1`, the growth inhibition is -11.1% (inactive). `CCCCCCCCCCCCCCCC(=O)NCC[N+](C)(C)C`: the growth inhibition is 99.5% (active).

As to `c1ccc2c(c1)CNc1ccccc1-2`, the growth inhibition is 85.5% (active).
